1 compound from ChEMBL document CHEMBL2218924, “A broad activity screen in support of a chemogenomic map for kinase signalling research and drug discovery” (Biochem J, 2013) can be followed below.

For orientation: residual activity means the signal under treatment as a percentage of the control signal.

The target of test [1] is T1, Ephrin type-A receptor 3 (Homo sapiens) (UniProt P29320).
T1 sequence (whole entry): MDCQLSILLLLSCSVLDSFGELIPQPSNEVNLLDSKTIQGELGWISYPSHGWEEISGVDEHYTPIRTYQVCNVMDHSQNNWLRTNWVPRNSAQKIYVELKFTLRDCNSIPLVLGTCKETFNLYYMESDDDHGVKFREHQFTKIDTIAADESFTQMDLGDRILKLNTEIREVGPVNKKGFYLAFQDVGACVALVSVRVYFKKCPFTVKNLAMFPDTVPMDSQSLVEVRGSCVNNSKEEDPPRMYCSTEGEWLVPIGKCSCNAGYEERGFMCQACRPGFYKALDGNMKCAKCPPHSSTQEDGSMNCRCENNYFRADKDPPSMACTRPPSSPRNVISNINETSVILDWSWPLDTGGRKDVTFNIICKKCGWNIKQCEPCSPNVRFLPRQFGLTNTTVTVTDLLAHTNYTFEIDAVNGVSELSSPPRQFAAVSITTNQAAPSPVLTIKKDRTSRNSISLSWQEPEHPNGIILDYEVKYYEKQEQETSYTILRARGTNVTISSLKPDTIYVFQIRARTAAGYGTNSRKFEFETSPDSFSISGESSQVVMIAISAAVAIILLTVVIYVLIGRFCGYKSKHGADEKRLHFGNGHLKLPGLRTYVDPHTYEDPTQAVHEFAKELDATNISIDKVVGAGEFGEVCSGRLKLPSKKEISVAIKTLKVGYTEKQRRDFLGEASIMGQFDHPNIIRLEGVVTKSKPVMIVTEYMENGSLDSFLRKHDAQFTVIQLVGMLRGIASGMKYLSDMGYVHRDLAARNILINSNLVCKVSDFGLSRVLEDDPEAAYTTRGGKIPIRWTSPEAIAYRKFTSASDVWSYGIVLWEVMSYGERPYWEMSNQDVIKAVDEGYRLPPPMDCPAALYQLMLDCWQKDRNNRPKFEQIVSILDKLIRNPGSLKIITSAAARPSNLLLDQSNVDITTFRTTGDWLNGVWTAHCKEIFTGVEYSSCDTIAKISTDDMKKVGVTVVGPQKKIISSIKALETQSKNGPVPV
The settings on record: at 10 µM.

The target of test [2] is Ephrin type-A receptor 7 (Homo sapiens) (UniProt Q15375). The conditions noted are these: at 1 µM.
Ephrin type-A receptor 7 (Homo sapiens), sequence (Q15375 28-998 limits assumed): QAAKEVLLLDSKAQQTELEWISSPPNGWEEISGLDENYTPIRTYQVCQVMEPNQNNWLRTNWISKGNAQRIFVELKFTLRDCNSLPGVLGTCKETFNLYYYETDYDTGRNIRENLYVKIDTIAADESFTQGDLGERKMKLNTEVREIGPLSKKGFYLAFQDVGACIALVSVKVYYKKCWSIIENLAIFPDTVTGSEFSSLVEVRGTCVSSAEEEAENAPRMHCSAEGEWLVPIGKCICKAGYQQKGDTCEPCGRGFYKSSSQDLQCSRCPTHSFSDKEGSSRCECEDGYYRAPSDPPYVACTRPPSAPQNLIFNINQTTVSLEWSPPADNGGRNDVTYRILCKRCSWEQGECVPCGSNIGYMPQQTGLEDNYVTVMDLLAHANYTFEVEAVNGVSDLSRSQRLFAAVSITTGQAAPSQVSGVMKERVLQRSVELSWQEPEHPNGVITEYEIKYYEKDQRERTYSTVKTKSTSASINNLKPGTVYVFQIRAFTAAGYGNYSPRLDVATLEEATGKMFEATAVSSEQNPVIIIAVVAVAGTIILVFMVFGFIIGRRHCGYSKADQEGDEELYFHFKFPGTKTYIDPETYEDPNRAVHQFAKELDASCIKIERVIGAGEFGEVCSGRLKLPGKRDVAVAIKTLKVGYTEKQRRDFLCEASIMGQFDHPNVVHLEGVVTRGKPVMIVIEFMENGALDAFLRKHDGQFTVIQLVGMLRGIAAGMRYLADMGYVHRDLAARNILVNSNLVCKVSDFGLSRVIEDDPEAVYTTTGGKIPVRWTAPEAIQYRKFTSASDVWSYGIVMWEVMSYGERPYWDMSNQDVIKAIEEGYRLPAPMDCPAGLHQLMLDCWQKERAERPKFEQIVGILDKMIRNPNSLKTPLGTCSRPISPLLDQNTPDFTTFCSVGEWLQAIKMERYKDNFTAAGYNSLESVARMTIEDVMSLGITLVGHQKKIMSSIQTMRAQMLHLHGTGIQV
Test [3] has the same target. The settings on record: at 10 µM.
Test [4] deals with T2, Ephrin type-B receptor 1 (Homo sapiens) (UniProt P54762).
T2 sequence (whole entry): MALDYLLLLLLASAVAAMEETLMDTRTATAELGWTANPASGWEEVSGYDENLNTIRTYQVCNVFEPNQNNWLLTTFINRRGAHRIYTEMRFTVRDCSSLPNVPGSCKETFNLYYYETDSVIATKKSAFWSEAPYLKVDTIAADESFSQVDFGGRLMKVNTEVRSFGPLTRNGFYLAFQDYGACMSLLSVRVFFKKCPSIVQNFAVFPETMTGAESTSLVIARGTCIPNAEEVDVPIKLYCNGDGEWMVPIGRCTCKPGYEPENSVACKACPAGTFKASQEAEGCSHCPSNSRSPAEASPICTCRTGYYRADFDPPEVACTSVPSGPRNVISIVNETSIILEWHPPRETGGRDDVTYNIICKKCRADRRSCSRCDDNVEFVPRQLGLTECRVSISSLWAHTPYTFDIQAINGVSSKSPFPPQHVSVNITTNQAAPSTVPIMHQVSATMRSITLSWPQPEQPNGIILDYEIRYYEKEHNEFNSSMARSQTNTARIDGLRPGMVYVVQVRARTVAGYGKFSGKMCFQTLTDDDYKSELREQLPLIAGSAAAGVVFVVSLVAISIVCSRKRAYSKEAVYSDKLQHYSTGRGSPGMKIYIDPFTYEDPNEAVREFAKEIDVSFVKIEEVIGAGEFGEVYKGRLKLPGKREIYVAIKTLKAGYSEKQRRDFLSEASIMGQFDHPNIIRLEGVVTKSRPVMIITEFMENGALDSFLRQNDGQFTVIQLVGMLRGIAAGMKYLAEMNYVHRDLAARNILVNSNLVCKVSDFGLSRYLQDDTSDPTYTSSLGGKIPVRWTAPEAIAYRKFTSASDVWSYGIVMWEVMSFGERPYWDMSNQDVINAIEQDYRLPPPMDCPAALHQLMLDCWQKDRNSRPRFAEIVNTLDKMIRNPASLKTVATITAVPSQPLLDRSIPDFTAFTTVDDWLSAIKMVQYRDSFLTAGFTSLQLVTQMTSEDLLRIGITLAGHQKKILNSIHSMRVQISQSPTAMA
The settings on record: at 1 µM.

Test [5] concerns the target T2, Ephrin type-B receptor 1 (Homo sapiens). The settings on record: at 10 µM.
The target in test [6] is T3, Ephrin type-B receptor 2 (Homo sapiens) (UniProt P29323).
T3 sequence (whole entry): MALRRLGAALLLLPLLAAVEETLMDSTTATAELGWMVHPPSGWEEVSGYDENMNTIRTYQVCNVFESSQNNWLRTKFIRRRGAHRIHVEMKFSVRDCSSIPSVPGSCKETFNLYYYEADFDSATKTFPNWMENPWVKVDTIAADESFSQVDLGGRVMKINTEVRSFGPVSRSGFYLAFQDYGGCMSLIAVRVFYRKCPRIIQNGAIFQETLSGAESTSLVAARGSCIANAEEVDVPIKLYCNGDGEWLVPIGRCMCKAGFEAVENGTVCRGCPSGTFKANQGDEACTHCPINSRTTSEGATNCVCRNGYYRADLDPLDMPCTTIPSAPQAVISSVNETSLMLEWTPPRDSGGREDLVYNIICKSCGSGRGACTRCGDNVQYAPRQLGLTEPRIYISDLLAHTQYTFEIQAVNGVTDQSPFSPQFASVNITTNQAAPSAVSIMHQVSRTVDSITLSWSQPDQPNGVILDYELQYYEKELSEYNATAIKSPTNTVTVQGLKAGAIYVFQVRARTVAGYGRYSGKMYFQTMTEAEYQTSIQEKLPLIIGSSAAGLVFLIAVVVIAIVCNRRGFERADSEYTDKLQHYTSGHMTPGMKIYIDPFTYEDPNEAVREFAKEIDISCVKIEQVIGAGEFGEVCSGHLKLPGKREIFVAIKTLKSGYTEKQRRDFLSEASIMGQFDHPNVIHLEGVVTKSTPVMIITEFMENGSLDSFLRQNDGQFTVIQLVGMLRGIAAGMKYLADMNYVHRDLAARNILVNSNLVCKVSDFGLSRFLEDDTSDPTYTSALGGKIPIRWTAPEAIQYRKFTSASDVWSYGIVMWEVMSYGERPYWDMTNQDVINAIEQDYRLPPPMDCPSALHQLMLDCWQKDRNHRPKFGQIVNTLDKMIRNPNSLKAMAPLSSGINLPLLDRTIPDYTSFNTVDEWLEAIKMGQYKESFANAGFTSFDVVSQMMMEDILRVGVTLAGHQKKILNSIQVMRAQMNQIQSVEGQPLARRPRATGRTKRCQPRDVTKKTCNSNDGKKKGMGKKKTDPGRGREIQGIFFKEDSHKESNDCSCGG
The conditions noted are these: at 1 µM.

Test [7] concerns the target T3, Ephrin type-B receptor 2 (Homo sapiens). The conditions noted are these: at 10 µM.
The target of test [8] is T4, Ephrin type-B receptor 3 (Homo sapiens) (UniProt P54753).
T4 sequence (whole entry): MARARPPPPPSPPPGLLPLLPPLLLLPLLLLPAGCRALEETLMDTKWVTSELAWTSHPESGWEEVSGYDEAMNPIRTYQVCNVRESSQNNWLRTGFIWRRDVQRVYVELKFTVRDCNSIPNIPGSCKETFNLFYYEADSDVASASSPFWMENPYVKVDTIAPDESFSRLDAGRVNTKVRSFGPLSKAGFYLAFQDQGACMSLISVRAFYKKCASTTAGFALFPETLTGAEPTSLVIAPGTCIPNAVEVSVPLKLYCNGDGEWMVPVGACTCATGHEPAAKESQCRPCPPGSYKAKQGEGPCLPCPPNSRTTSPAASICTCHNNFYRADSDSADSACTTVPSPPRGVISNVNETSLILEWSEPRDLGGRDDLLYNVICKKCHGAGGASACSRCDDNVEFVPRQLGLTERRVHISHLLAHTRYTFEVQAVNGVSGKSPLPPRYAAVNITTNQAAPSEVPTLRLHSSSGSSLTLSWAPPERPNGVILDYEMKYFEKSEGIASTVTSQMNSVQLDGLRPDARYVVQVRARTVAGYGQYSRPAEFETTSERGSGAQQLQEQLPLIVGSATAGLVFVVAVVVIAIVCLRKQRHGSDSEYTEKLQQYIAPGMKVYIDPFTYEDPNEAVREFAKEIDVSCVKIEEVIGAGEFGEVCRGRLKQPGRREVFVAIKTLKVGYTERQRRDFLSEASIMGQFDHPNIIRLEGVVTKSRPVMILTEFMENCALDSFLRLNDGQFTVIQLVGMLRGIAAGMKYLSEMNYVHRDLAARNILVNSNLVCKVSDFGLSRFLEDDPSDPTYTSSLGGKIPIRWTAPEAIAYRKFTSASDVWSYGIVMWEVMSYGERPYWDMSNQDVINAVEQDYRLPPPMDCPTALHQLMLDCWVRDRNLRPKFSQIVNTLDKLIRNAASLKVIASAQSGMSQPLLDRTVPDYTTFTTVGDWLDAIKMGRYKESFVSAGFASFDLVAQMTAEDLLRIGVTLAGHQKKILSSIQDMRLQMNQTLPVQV
The settings on record: at 1 µM.

Test [9] deals with T4, Ephrin type-B receptor 3 (Homo sapiens). The settings on record: at 10 µM.
The target of test [10] is Focal adhesion kinase 1 (Homo sapiens) (UniProt Q05397). The settings on record: at 1 µM.
Focal adhesion kinase 1 (Homo sapiens), sequence (Q05397 2-1052 limits assumed): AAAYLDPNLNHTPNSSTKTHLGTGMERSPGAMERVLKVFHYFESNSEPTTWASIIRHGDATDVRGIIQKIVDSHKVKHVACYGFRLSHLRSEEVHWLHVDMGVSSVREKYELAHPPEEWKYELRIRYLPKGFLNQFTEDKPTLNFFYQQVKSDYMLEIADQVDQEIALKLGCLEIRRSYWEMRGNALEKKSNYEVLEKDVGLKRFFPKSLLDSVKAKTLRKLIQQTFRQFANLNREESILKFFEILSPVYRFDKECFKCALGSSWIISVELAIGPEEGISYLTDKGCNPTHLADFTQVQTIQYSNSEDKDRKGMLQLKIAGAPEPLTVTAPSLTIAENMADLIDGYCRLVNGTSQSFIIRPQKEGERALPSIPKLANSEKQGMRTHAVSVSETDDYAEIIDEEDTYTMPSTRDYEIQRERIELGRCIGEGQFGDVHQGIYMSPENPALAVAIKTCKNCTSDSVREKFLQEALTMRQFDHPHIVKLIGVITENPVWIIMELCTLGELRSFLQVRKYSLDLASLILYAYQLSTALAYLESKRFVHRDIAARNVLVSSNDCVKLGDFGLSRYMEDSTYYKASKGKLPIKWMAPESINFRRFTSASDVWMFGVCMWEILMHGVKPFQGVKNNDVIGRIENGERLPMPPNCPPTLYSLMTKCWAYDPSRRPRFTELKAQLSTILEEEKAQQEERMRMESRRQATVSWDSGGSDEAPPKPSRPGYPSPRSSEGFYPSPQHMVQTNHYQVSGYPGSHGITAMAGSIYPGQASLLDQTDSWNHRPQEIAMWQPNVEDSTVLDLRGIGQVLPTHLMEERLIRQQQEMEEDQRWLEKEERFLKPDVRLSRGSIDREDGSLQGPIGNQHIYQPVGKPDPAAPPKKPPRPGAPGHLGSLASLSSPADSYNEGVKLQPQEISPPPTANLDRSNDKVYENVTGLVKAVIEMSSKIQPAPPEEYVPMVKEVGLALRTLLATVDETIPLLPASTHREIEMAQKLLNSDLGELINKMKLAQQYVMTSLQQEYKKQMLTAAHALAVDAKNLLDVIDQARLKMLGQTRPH

On to `Cn1c2ccccc2c2c3c(c4c5ccccc5n(CCC#N)c4c21)CNC3=O`, for which the residual activity in [1] was determined as 50%; in [2], 43%; in [3], 39%; in [4], 63%; in test [5], 63%; in [6], 116%. In addition, the residual activity was 111% in test [7], 105% (inactive) in [8], 118% in [9] and 33% in [10].
